Screening results as filed in PubChem.
In the library only some 4.3% were active in any assay of this set; here they are far more common.
NR3A LBD binder – NR3A (human) ligand-binding domain modulation | Tm shift relative to glycine control, % at 25 µM | actives 2.5% (n = 340,000) | NR3A LBD differential scanning fluorimetry, Tm shift; 0% = protein alone, 100% = glycine-bound protein;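 active = melting temperature shift of at least 10% of the positive control shift, at one fixed dose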
HGIII-sPLA2 inh – Inhibits HGIII-sPLA2 liposome hydrolysis, primary screen | Q9NZ20 | QFRET BODIPY PC-A2 liposome hydrolysis, fluorescence | inhibition, % at 12.2 µM | actives 0.56% (n = 370,000);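 active = inhibition above mean plus 3 SD of compounds lying within the high and low control bounds, cut at about 19% in these data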
ADAM17 inh – inhibits human ADAM17. P78536. recombinant ADAM17, EDANS/DABCYL FRET peptide cleavage. inhibition, % at 6.95 µM. actives 0.83% (n = 370,000). AID 720648;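 active = inhibition above the mean of compounds lying between control limits plus 3 SD, set per campaign, cut at about 8.5% in these data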
FAS TE block – inhibitors of human fatty acid synthase thioesterase domain; P49327; recombinant FAS-TE, OMFH fluorogenic substrate, fluorescence endpoint; inhibition, % at 15 µM; actives 0.67% (n = 360,000);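 active = compounds whose normalised, plate-corrected inhibition of enzyme fluorescence in the single-dose primary screen is 50% or more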
Target sequence (P49327 whole entry, looked up, the tested form may be a part): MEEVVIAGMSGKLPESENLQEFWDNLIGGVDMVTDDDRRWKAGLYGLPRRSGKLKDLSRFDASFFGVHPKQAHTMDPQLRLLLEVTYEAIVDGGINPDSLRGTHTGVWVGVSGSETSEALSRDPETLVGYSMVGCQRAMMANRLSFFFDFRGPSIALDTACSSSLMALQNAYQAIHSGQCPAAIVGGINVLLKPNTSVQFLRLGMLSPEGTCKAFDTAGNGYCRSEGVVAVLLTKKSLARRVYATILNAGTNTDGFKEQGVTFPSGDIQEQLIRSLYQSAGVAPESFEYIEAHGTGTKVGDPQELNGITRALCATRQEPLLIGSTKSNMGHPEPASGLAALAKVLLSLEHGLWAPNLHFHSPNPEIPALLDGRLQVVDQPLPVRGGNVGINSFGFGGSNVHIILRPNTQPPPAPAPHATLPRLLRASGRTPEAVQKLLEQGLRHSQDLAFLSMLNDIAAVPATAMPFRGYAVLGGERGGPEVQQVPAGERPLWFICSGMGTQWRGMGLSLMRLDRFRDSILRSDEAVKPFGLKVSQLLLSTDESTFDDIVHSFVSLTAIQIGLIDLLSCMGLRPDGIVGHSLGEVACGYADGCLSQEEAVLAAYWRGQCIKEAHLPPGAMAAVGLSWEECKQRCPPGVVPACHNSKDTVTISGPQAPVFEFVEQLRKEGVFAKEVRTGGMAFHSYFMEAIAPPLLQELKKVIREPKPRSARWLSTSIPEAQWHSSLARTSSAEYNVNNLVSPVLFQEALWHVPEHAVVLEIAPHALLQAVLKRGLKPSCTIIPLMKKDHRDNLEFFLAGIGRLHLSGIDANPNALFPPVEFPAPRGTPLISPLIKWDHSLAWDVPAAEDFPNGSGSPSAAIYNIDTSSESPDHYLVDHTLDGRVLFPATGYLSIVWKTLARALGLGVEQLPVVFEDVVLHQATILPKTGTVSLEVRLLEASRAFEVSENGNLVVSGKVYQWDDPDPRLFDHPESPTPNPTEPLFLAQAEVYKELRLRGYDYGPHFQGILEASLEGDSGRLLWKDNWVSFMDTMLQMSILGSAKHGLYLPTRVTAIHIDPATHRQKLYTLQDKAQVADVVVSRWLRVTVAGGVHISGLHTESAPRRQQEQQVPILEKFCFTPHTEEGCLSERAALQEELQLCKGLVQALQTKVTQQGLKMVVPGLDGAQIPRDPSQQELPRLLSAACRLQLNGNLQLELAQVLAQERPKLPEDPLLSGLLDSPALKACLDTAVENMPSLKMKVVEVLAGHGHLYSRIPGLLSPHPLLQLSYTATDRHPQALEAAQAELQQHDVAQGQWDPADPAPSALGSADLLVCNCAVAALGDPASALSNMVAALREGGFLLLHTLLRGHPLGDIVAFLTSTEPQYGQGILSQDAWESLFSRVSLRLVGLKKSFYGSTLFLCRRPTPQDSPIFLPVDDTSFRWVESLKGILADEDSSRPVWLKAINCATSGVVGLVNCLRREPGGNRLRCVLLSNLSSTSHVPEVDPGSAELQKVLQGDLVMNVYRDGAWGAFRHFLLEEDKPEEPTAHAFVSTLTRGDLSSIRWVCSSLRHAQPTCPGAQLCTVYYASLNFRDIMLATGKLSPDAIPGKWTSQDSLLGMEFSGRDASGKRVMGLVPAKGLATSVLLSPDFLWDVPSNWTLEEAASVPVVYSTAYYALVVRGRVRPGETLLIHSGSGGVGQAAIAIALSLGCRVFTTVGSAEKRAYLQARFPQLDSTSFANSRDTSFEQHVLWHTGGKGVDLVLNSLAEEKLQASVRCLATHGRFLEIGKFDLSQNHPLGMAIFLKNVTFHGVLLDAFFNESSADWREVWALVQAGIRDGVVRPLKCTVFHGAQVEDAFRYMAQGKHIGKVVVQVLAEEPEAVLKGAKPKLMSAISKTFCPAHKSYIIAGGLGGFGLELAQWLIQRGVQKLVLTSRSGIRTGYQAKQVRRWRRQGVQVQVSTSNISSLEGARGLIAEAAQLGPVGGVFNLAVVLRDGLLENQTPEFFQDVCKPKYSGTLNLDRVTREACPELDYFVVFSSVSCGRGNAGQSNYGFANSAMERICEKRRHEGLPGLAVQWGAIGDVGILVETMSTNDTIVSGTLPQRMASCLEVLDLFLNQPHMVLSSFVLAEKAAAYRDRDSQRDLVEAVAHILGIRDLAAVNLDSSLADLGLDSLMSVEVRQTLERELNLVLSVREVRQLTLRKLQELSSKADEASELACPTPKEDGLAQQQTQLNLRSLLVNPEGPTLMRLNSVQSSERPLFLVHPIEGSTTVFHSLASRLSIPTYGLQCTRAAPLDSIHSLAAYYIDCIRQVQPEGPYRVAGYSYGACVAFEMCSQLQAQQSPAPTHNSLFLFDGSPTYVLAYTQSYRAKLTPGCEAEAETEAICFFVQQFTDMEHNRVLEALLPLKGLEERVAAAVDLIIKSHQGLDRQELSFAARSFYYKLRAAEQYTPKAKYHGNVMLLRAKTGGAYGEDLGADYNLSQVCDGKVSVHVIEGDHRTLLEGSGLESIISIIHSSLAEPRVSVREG
ADAM10 inh – inhibits human ADAM10; actives 0.62% (n = 370,000); recombinant ADAM10, EDANS/DABCYL FRET peptide cleavage, 3 h; AID 720582; inhibition, % at 7 µM;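 active = inhibition above a per-campaign cutoff equal to the mean of compounds falling between control-based bounds plus 3 SD, cut at about 20% in these data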
FAS-TE inh conf – confirmation of human fatty acid synthase thioesterase inhibitors | inhibition, % at 15 µM | recombinant FAS-TE, OMFH fluorogenic substrate, fluorescence | actives 45% (n = 2,300) | shares compounds with FAS TE block;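 active = compounds inhibiting the enzyme by at least 50% at 15 µM in any one of the replicates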
Large screens that a line does not name were inactive (follow-up assays come after a bar, where shown); ! = not active in a repeat.

O=C1c2ccccc2C(=O)N1OS(=O)(=O)c1ccc(F)cc1	FAS TE block 71 | FAS-TE inh conf 50
O=C(COc1ccc(Cl)cc1Cl)Nc1ccccc1NS(=O)(=O)c1cccs1	none
O=[N+]([O-])c1cccc(NC(=S)NCCc2ccccc2)c1	NR3A LBD binder 33, FAS TE block 65 | FAS-TE inh conf 57
CCN(CCNC(=O)[C@H]1C=C(OC)C(=O)C[C@H](c2ccccc2)[C@H]1C)C(C)=O	none (no result: NR3A LBD binder, FAS TE block)
C=CCn1c(O)c(N=Nc2ccccc2)c2ccccc21	none
Cc1cc(C)cc(N(CC(=O)N2CCn3c2nc2ccccc23)S(=O)(=O)c2c(C)noc2C)c1	FAS TE block 65 | FAS-TE inh conf inactive
Cc1ccccc1Cn1cc(CN2[C@@H](CC(C)C)COc3cccc(F)c3S2(=O)=O)nn1	none (no result: NR3A LBD binder, FAS TE block)
COC(=O)[C@@]1(Cc2ccc(F)cc2)[C@H]2c3cc(C(=O)N4CCCC4)n(CCc4c[nH]c5ccccc45)c3C[C@H]2CN1C(=O)c1ccccc1	FAS TE block 62 (no result: NR3A LBD binder) | FAS-TE inh conf inactive
CN(C1CCCCC1)S(=O)(=O)c1ccc(SCC(=O)C(C)(C)C)nc1	FAS TE block 53.8 | FAS-TE inh conf inactive
O=C(O)c1ccc(Nc2nc(-c3ccc([N+](=O)[O-])cc3)nc3ccccc23)cc1	FAS TE block 55 | FAS-TE inh conf inactive
Cc1cccc(C)c1NC1=C(Cl)C(=O)OC1OC(=O)c1ccccc1 (configuration not stated)	FAS TE block 64 | FAS-TE inh conf 29
c1ccc(N=Nc2ccc3cccccc2-3)cc1	none
c1ccc2c(c1)nc(NCC1CCCO1)c1nnnn12 (configuration not stated)	none
CC(C)(C)S(=O)N1C[C@H]2CC(=O)C(CCO)=C2[C@@H]1CCO (some centres not stated)	none (no result: NR3A LBD binder, FAS TE block)
O=C(NCc1cccc(C(F)(F)F)c1)c1[nH]c(C(F)(F)F)nc1-c1ccccc1	none (no result: NR3A LBD binder, HGIII-sPLA2 inh, ADAM17 inh, ADAM10 inh)
CC(C)(C)c1ccc(NC(=O)COC(=O)CCN2C(=O)c3cccc([N+](=O)[O-])c3C2=O)cc1	FAS TE block 83 | FAS-TE inh conf inactive
N/C(=N\OC(=O)CCCc1ccccc1)c1cccc([N+](=O)[O-])c1	FAS TE block 50 | FAS-TE inh conf 63
COc1ccc(C(=O)N2CCCC(c3cc(C(=O)NCc4ccccc4)no3)C2)cc1 (configuration not stated)	none (no result: NR3A LBD binder)
COc1ccc(CN(C2CCCC2)S(=O)(=O)c2cc(Br)ccc2Br)c(OC)c1	none (no result: NR3A LBD binder, FAS TE block)
CC(=O)N1CCN(S(=O)(=O)c2cccc(C(=O)OCc3ccc(C(C)(C)C)cc3)c2)CC1	FAS TE block 88.5 | FAS-TE inh conf 51.2
Fc1ccc(F)c(C2=NNC(=Nc3ccccc3F)SC2)c1	none
c1ccc(-c2nnc3n2N=C(c2ccc4ccccc4c2)CS3)cc1	none (no result: NR3A LBD binder, FAS TE block)
CC(OC(=O)c1cccc([N+](=O)[O-])c1)C(=O)N1CCc2ccccc21 (configuration not stated)	FAS TE block 77 | FAS-TE inh conf 59
Cc1ccccc1N1CCN(S(=O)(=O)c2ccc3c(c2)oc(=O)n3C)CC1	none (no result: NR3A LBD binder, FAS TE block)
O=C(COC(=O)c1cc([N+](=O)[O-])ccc1N1CCOCC1)c1ccc(F)cc1	FAS TE block 69 | FAS-TE inh conf 40
O=C(CN1CCN(c2ncc(C(F)(F)F)cc2Cl)CC1)NCCNc1ncc(C(F)(F)F)cc1Cl	FAS TE block 62 | FAS-TE inh conf inactive
CC(C)(C)NC(=O)CC1C[C@H](C(=O)N2CCOCC2)[C@@]2(CCC3CCCC3)c3[nH]c4ccccc4c3CCN2C1=O (some centres not stated)	FAS TE block 81 | FAS-TE inh conf 76
CN[C@H]1C[C@H]2c3[nH]c4cccc(-c5cccc(F)c5)c4c3CCN2C(=O)[C@H]1[C@H](C)O	none (no result: NR3A LBD binder, FAS TE block)
O=C(O)c1ccccc1NS(=O)(=O)c1ccc(NN=Cc2ccc(F)cc2)c([N+](=O)[O-])c1	NR3A LBD binder 12, FAS TE block 57 (no result: HGIII-sPLA2 inh, ADAM17 inh, ADAM10 inh) | FAS-TE inh conf 71
CCN(C(=O)COC(=O)CCCc1nc2ccccc2s1)c1c(N)n(Cc2ccccc2)c(=O)[nH]c1=O	none
COc1ccc([N+](=O)[O-])cc1NC(=O)CC1SC(=Nc2cccc(C)c2C)N(/N=C/c2cccc(OC)c2OC)C1=O (configuration not stated)	NR3A LBD binder 21!, FAS TE block 87 | FAS-TE inh conf inactive
O=C(CCc1ccccc1)N[C@H]1[C@H](O)CCC[C@@]12C(=O)N(Cc1ccccc1)c1ccc(-c3ccccc3)cc12	none (no result: NR3A LBD binder, FAS TE block)
